Results taken from PubChem BioAssay AID1851 (National Center for Advancing Translational Sciences (NCATS), 2009).
About 4,000 (25%) of roughly 16,000 compounds were called active. Another 26% or so got no clear call; they are omitted. The call rests on the fitted dose curve; in most records, active means well fitted curve in the direction sought with a large enough effect; inconclusive means small, poorly fitted or top-dose-only effect, or effect the other way; inactive means no such curve, though single readings can be large or run the other way. Only a sample is shown.

The compounds below were run against Cytochrome P450 2C9 (Homo sapiens) (UniProt P11712) (assay: Cytochrome panel assay with activity outcomes). Details: recombinant CYP, pro-luciferin dealkylation, luminescence, p450-cyp2c9; series mostly up to 57.1 µM.
Chain of Cytochrome P450 2C9 (Homo sapiens) (P11712 whole entry, looked up): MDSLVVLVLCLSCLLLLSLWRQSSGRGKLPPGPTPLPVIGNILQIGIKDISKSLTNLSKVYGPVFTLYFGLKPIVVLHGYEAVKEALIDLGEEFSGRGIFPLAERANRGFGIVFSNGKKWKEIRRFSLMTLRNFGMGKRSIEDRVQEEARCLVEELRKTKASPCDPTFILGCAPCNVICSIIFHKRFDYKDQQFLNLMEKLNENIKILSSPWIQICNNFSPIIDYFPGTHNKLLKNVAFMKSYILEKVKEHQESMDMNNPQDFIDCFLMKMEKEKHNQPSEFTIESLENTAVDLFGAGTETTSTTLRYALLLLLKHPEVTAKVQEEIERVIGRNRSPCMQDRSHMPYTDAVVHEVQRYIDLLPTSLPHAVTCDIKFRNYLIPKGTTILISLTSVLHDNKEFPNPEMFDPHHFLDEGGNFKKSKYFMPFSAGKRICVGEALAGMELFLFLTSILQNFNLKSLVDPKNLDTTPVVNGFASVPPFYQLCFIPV
On the % scale 0 is the no-effect control and ±100 the full control effect.

activity, negative = inhibition, inactive:
Cc1ccccc1-c1nccc(NCCN2CCOCC2)n1 15.8% [at 2.29 µM]
COc1ccc([C@@H]2CC(=O)c3c(O)cc(O[C@H]4O[C@@H](CO[C@H]5O[C@@H](C)[C@@H](O)[C@@H](O)[C@@H]5O)[C@@H](O)[C@@H](O)[C@@H]4O)cc3O2)cc1O 9.98% [at 25.6 µM]
Cc1cnc(CNc2nc(-c3ccccc3C(F)(F)F)nc3ccccc23)cn1 -16.4% [at 2.29 µM]
CCN1C(=O)[C@H]2[C@H]3[C@H](O)[C@H](O)C/C(=N/OCC(C)C)[C@H]3CC[C@@H]2C1=O -3.02% [at 11.4 µM]
COc1ccccc1-c1cncnc1NCc1cccc(C)c1 -10.6% [at 2.29 µM]
Nc1nc(N)c(N=Nc2ccc(C(=O)O)c(O)c2)c(N)n1 -6.7% [at 11.4 µM]
Oc1ccc2ccccc2c1C=NCc1c(O)ccc2ccccc12 -2.74% [at 11.4 µM]
O=C(Nc1ccc2ncccc2c1)Nc1ccc2ncccc2c1 4.23% [at 11.4 µM]
Cn1c(=O)c2c(nc(N/N=C\c3ccccc3C(=O)O)n2C)n(C)c1=O 7.56% [at 11.4 µM]
CN(C)Cc1cc(C(C)(C)C)ccc1-c1ccc(C(C)(C)C)cc1CN(C)C 12.6% [at 11.4 µM]
Cc1cnc(CNc2cc(-c3cccc(C#N)c3)ncn2)cn1 19.4% [at 2.29 µM]
CC(=O)OC[C@@H]1O[C@H](C/C=N\OC[C@@H](O)COCc2ccco2)C=C[C@@H]1OC(C)=O 24.5% [at 11.4 µM]
CNc1ccnc(-c2ccccc2C)n1 24.5% [at 2.29 µM]
O=S(=O)(O)c1cc(N=Nc2cccc3ccccc23)c(O)c2ncccc12 -11.1% [at 11.4 µM]
CCCCN(CCCC)CCCOC(=O)c1ccc(N)cc1 -9.19% [at 25.6 µM]
Nc1ccc(N=Nc2c(S(=O)(=O)O)cc3ccccc3c2S(=O)(=O)O)cc1 8.14% [at 11.4 µM]
Cc1noc(C)c1-c1cncnc1NCc1ccccc1 18.5% [at 2.29 µM]
CCC[C@H](Sc1nc(N)nc2nc[nH]c12)C(=O)O -1.85% [at 11.4 µM]
N#Cc1cccc(-c2ccc3ncnc(NC4CCNCC4)c3c2)c1 10.5% [at 2.29 µM]
CC(=O)OC[C@@H]1O[C@@H](O/N=C2/C[C@@H](O)[C@@H](O)[C@@H]3[C@@H]4C(=O)N([C@@H](C)c5ccccc5)C(=O)[C@H]4CC[C@H]23)[C@H](OC(C)=O)[C@H](OC(C)=O)[C@@H]1OC(C)=O 10.5% [at 11.4 µM]
[O-][N+](CCO)(CCO)c1ncnc2nc[nH]c12 27.7% [at 11.4 µM]

AC50, inactive:
CNC(=O)[C@@H]1O[C@@H](n2cnc3c(NCc4cccc(I)c4)ncnc32)[C@H](O)[C@@H]1O
COc1ccccc1CN1CCC2(CC1)CCN(S(C)(=O)=O)CC2
CCCCCCc1c(C[C@H](N)C(=O)O)o[nH]c1=O
NCCNS(=O)(=O)c1cccc2cnccc12
Cn1cc(-c2nc3cnc(N4CCNCC4)nc3n(-c3ccccc3)c2=O)c2ccccc21
CCOC(=O)C1=C(O)/C(=C/c2cc(OC)c(OC)c(OC)c2)N=C1C
COc1cc(CNCc2cccs2)ccc1OCC(N)=O
CCN(CC)C(=O)CSc1nnc(CNc2ccc(F)cc2)o1
COc1ccc(-n2c(=O)c(C)nc3cnc(OC)nc32)cc1
FC(F)(F)c1cnc(N2CCC(=NOCc3ccc(Cl)cc3)CC2)c(Cl)c1
Cc1cc(C)cc(-n2nnnc2-c2cn(C)nc2C(F)(F)F)c1
O=C(Cc1ccccc1[N+](=O)[O-])NCCSCc1c(F)cccc1Cl
N=C(N)SCCc1ccc(OCc2ccc([N+](=O)[O-])cc2)cc1
Cc1nc2cnc(Oc3cccc(Cl)c3)nc2n(C[C@H]2CCCO2)c1=O
COc1ncc2nc(-c3ccccc3)c(=O)n(-c3ccccc3)c2n1
O=c1nc(-c2ccccc2)cn[nH]1
CN1CCc2c(c3ccccc3n2C)C1
COc1ccc(NC(=O)N2CCCC3(CCN(C(=O)c4c(C)noc4C)CC3)C2)cc1
COc1ccc2cc3[n+](cc2c1OC)CCc1cc2c(cc1-3)OCO2
CC1(C)O[C@H]2C[C@@H]3[C@H]4CCC5=CC(=O)CC[C@@]5(C)[C@]4(F)[C@@H](O)C[C@@]3(C)[C@@]2(C(=O)CCl)O1
COCC(=O)N1CCC[C@@]2(CCN(Cc3ccccc3OC)C2)C1
CCc1ccc(NC(=S)N2CCN(c3cccc(C(F)(F)F)c3)CC2)cc1
COc1ccc(NC(=O)N2CC[C@@]3(CCCN(C(=O)c4cc(C(F)(F)F)cc(C(F)(F)F)c4)C3)C2)cc1
Cc1cc(NC(=O)C2=C(O)c3ccccc3S(=O)(=O)N2C)no1
C[C@H]1NC(=O)NC1=O
Oc1ccc([C@@H]2CNCc3sccc32)cc1O
O=C(N/N=C/C=C/c1ccc([N+](=O)[O-])cc1)c1cccs1
O=C(O)c1nn(-c2ccccc2)nc1-c1nn(-c2ccccc2)nc1C(=O)O
CCN1CCN(c2cc(=O)n(-c3cc(Cl)ccc3C)c(=O)[nH]2)CC1
CCOC(=O)CNC(=O)c1cccnc1
O=C(c1ccncc1)N1CCC2(CC1)CN(c1ncccn1)C2
CCOC(=O)N1CCN(C(=O)CSCc2ccc(Cl)cc2)CC1
CCN(CC)S(=O)(=O)c1ccc(OC)c(NC(=O)c2cc([N+](=O)[O-])ccc2Cl)c1
COc1ccccc1OC[C@H](O)COC(N)=O
O=c1ccc2cc(O)c(O)cc2o1
N=C(N)SCCc1cnc[nH]1
Cc1c(Cl)cccc1NC(=O)CCC(=O)NNC(=O)c1ccco1
CN(C)c1ncc2nc(-c3cccs3)c(=O)n(-c3ccccc3)c2n1

AC50, active:
CCOC(=O)N1CCN(C(=O)C(CC)n2nc(C)c3sc4ccccc4c3c2=O)CC1 (stereo not given) 3.16 µM
COc1ccc(-c2noc(N(C)CC(=O)Nc3cccc(C(F)(F)F)c3)n2)cc1 5.01 µM
CC1=C(C(=O)OCc2ccccc2)C(c2ccc3ccccc3c2)NC(=O)N1CCCCCC(=O)O (stereo not given) 7.94 µM
CCC(CC)c1nnc(NC(=O)c2cccc(S(=O)(=O)N3CCc4ccccc43)c2)s1 1.58 µM
CCOC(=O)Cc1c(C)nc2c(C#N)c[nH]n2c1=O 12.6 µM
CC(C)CN(CC(C)C)C1=N/C(=C\c2ccco2)C(=O)N1c1ccccc1 3.98 µM
c1ccc(Oc2cc(-c3ccccc3)ncn2)cc1 20 µM
COc1cccc(/C=N/NC(=O)c2c(-c3ccccc3)noc2C)c1 3.55 µM
COc1ccc(OC)c2[nH]c(=O)c(CCNC(=O)c3ccc(S(=O)(=O)N(C)C)cc3)cc12 7.94 µM
COCCn1c(=O)c(-c2cccc(C#N)c2)nc2cnc(OCc3ccccc3)nc21 10 µM
CC(Sc1nc(-c2ccccc2)cc(C(F)(F)F)n1)C(=O)N1CCCCC1 (stereo not given) 8.91 µM
CCOc1nc(N2CCCCC2)nc(-n2cc(-c3ccccc3)nn2)n1 2.24 µM
CCC/C=C(\CCC)C(NS(=O)(=O)c1cccs1)c1ccc(C(=O)OC)cc1 (stereo not given) 2 µM
C=C1C(=O)C=C2CN(C(=O)c3ccccc3)[C@@](Cc3ccc(F)cc3)(C(=O)OC)[C@@H]12 3.98 µM
c1ccc2c(c1)ncn2Cc1nnc2sc(-c3ccc4c(c3)OCO4)nn12 3.16 µM
CSc1cccc(NC(=O)Cn2cccc2)c1 20 µM
O=C(NC(=S)Nc1ccc2c(c1)OCO2)c1ccccc1 3.98 µM
O=C(CSCc1cccc(Br)c1)N/N=C/c1ccc2c(c1)OCO2 10 µM
Cc1ccc(NC(=O)CCc2ccc(S(=O)(=O)NC3CCCCC3)cc2)cc1 3.98 µM
CCOC(=O)C1CCCN(C(=O)c2sc3nc(-c4ccc(OC)cc4)cn3c2C)C1 (stereo not given) 4.47 µM
CCC(=O)N(Cc1ccco1)c1nc(-c2ccccc2)cs1 2.51 µM
Cc1ccc(/C=C/C2=Cc3c(sc(NC(=O)CSc4n[nH]c(N)n4)c3C#N)C(C)(C)C2)o1 2.82 µM
COC(=O)[C@@]1(Cc2ccccc2)[C@H]2c3cc(C(=O)N4CCCC4)n(Cc4ccc(C(F)(F)F)nc4)c3C[C@H]2CN1C(=O)c1ccccc1 5.01 µM
CN=c1nc(-c2ccccc2)n(-c2ccccc2)s1 2 µM
Cc1cc(C)cc(N(CC(=O)NCCSc2ccccn2)S(=O)(=O)c2ccccc2)c1 0.282 µM
CC(C)=C1C(=O)C(c2ccccc2)=C2CN3C(=O)N(CCc4ccccc4)C(=O)[C@]3(Cc3ccccc3)[C@H]21 10 µM
Cc1ccccc1C(C(=O)NCc1ccccc1)N(Cc1ccco1)C(=O)c1ccccn1 (stereo not given) 10 µM
O=C(CNC1CCCCCC1)Nc1ccccc1N1CCCCC1 28.2 µM
CCc1c2c(nc3c(C(C)C)cccc13)-c1cccc(=O)n1C2 15.8 µM
CCCNC(=S)Nc1ccc(Br)cc1 14.1 µM
CCOC(=O)c1c(NC(=S)Nc2ccccc2)sc2c1CCN(CCc1ccccc1)C2 0.282 µM
CCCc1nn(-c2ccccc2)c2c1C(c1cccs1)C(C#N)=C(N)O2 (stereo not given) 4.47 µM
Fc1ccc(CSc2nnc(-c3cc4c(s3)-c3ccccc3CC4)o2)cc1 3.16 µM
COC1(OC)N=C(NC(=O)Nc2ccccc2)C2(C#N)C(c3ccccc3)C12C#N (stereo not given) 12.6 µM
CCC(Sc1nc2n[nH]c(C)c2c(=N)n1-c1cccc(Cl)c1)C(=O)NCCOC (stereo not given) 4.47 µM
COc1ccc2[nH]cc(CCNc3ncncc3-c3ccccc3C(F)(F)F)c2c1 0.1 µM
